Experimental data: PubChem BioAssay
Where “and” joins values, the source holds several entries; their conditions need not be identical. Equal values may be shown once. Inconclusive results are not listed. More than one record can exist for a structure, and the calls need not agree. Calls of active or inactive are those of the source.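 The calls were made as follows, unless noted: active = normalized viability below 100% at a tested concentration; inactive = the rest.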

What was measured:
[1] = growth inhibition of DIPG glioma cells, dose response, cell-based, SU-DIPG-XVII, MIPE5.0, CellTiter-Glo, qHTS (AID 1347060; cut-off not given, nearly all actives have AC50 up to about 26 µM;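 as to AC50: cells exposed to compound for 48 hours before viability readout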); details: SU-DIPG-XVII viability, CellTiter-Glo ATP luminescence
[2] = growth inhibition of DIPG glioma cells, dose response, cell-based, SU-DIPG-XIII, MIPE4.0, CellTiter-Glo, qHTS (AID 1347061; cut-off not given, nearly all actives have AC50 up to about 37 µM;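 also: cells exposed to compound for 48 hours before readout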); details: SU-DIPG-XIII viability, CellTiter-Glo ATP luminescence
[3] = growth inhibition of DIPG glioma cells, dose response, cell-based, JHH-DIPG-1, MIPE4.0, CellTiter-Glo, qHTS (AID 1347062; cut-off not given, nearly all actives have AC50 up to about 27 µM;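 as to AC50: cells exposed to compound for two days before readout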); details: JHH-DIPG-1 viability, CellTiter-Glo ATP luminescence
[4] = growth inhibition of DIPG glioma cells, dose response, cell-based, SU-DIPG-IV, MIPE4.0, CellTiter-Glo, qHTS (AID 1347063; cut-off not given, nearly all actives have AC50 up to about 30 µM;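 also: compound exposure lasted 48 hours before the viability readout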); details: SU-DIPG-IV viability, CellTiter-Glo ATP luminescence
[5] = growth inhibition of DIPG glioma cells, dose response, cell-based, SU-DIPG-XIII, MIPE5.0, CellTiter-Glo, qHTS (AID 1347064; cut-off not given, nearly all actives have AC50 up to about 23 µM;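 as to AC50: cells exposed to compound for 48 hours before the viability read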); details: SU-DIPG-XIII viability, CellTiter-Glo ATP luminescence
[6] = viability loss in pontine glioma line – cell-based, SU-DIPG-XXV, MIPE5.0, CellTiter-Glo, qHTS, dose response (AID 1347065; cut-off not given, nearly all actives have AC50 up to about 26 µM;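 also: cells exposed to compound for 48 hours before ATP readout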); details: CellTiter-Glo ATP luminescence
[7] = SU-DIPG-VI glioma cell viability, MIPE4.0 library, CellTiter-Glo luminescence, qHTS (AID 1347066; cut-off not given, nearly all actives have AC50 up to about 30 µM;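 also: cells exposed to compound for 48 hours before readout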); details: CellTiter-Glo ATP luminescence
[8] = JHH-DIPG-1 glioma cell viability, MIPE5.0 library, CellTiter-Glo luminescence, qHTS (AID 1347067; cut-off not given, nearly all actives have AC50 up to about 26 µM;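 also: cells exposed to compound for 48 hours before readout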); details: JHH-DIPG-1 glioma viability, CellTiter-Glo ATP luminescence
[9] = sensitizers of A549 cells to miR-34 induction, primary screen, imaging, A549 dox-inducible miR-34, nuclei and caspase counts (AID 1347080;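 active = compounds whose cell count with miR-34 switched on is under 0.7 times the count with it off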); details: A549 miR-34 inducible, Hoechst nuclei count, 48 h
[10] = modifiers of HSF1 nuclear foci, imaging, Selleck Cancer Library (AID 1347162; in the data active = plate-normalised HSF1 focus index below about 0.46); details: human cells, at 10 µM; SSMD: measured here: HSF1 foci SSMD mean; cell count: measured here: cell number; plate-normalised HSF1 focus index: stronger effect = lower value
[11] = survival rescue of mitochondrial mutant cells in low glucose, primary screen, MELAS cybrids, Rieske KO mouse fibroblasts, CellTiter-Glo (AID 1508586;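 active = mean z-score across replicates of 1.96 or higher in either the MELAS or the Rieske mutant cell line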;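 also: z relative to plate mean and SD of compound and empty wells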)
[12] = ovarian cancer cell viability with rucaparib, profiling panel, oncology-focused library, rucaparib conditional (AID 1508598); details: patient-derived ovarian cancer cells, CellTiter-Glo viability, 144 h, stronger effect = lower value
[13] = LFS_MB_P medulloblastoma growth inhibition, cell-based, chromothripsis tumors, cisplatin or BGB combos (AID 1671449; in the data active = inhibition above about 80%;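 also: cells exposed for 96 hours; 0% = vehicle DMSO and 100% = killing by high DMSO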); details: LFS_MB_P medulloblastoma cells
[14] = HDN33 neuroblastoma growth inhibition, cell-based, chromothripsis tumors, cisplatin or BGB combos (AID 1671450; in the data active = inhibition above about 80%;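 also: cells exposed to compound for four days; 0% = vehicle DMSO and 100% = cell killing by high DMSO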); details: HDN33 neuroblastoma cells, stronger effect = higher value
[15] = ICB984 medulloblastoma cell growth inhibition, synergistic combos for chromothripsis tumors, cisplatin or BGB combos (AID 1671451; call rule not given here;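 also: cells exposed for 96 hours before readout; 0% = vehicle DMSO and 100% = killing by high DMSO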); details: ICB984 medulloblastoma cells, drug combinations, stronger effect = higher value
[16] = HTB85 osteosarcoma cell growth inhibition, synergistic combos for chromothripsis tumors, BGB or cisplatin IC20 combos (AID 1671453; in the data active = inhibition above about 80%;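 also: cells exposed for 96 hours before readout; 0% = vehicle DMSO and 100% = high DMSO killing control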); details: HTB85 osteosarcoma cells, drug combinations, stronger effect = higher value
[17] = MDA-MB-436 breast carcinoma cell growth inhibition, synergistic combos for chromothripsis tumors, BGB or cisplatin combos (AID 1671458; call rule not given here;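 also: cells exposed for 96 hours; 0% = vehicle DMSO and 100% = killing by high DMSO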); details: MDA-MB-436 breast carcinoma growth inhibition, drug combinations, stronger effect = higher value
[18] = growth inhibition of BT084 medulloblastoma cells, cell-based, ICGC_MB145, cisplatin and BGB IC40 combos (AID 1671461; in the data active = inhibition above about 80%;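 also: cells exposed to drugs for 96 hours; 0% = vehicle DMSO and 100% = high DMSO full killing control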); details: drug combinations, stronger effect = higher value
[19] = growth inhibition of RCMB18 medulloblastoma cells, cell-based, cisplatin and BGB IC40 combos (AID 1671462; in the data active = inhibition above about 80%;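 also: cells exposed to compound for four days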); details: stronger effect = higher value
[20] = SU-DIPG-XXV glioma cell viability, MIPE5.0 library, qHTS (AID 1347068; cut-off not given, nearly all actives have IC50 up to about 30 µM;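 also: cells exposed to compound for 48 hours before viability readout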)

## C#Cc1cccc(Nc2ncnc3cc(OC)c(OCCCCCCC(=O)NO)cc23)c1
[1]
  AC50: 742 nM (active)
[2]
  AC50: 398 nM (active)
[3]
  AC50: 148 nM (active)
[4]
  AC50: 418 nM (active)
[5]
  AC50: 661 nM (active)
[6]
  AC50: 417 nM (active)
[7]
  AC50: 74.3 nM (active)
[8]
  AC50: 833 nM (active)
[9]; stronger effect = lower value, cell number ratio, induced over uninduced
  fold change: 0.901 (inactive)
[9]; measured here: relative caspase fold change +Dox/-Dox
  fold change: 0.807
[9]; measured here: total cells with miR-34 induction, stronger effect = lower value
  cell count: 1090
[9]; measured here: total cells without miR-34 induction
  cell count: 1210
[10]
  SSMD: -4.22
  cell count: 7310
  plate-normalised HSF1 focus index: 0.849 (inactive)
[11]; MELAS cybrid survival, CellTiter-Glo 48 h, stronger effect = higher value
  z-score: 1.07 (inactive)
[11]; Rieske KO mouse fibroblast survival, CellTiter-Glo 72 h
  z-score: 1.33
[12]; at 0.000305 µM, OCI-C5x cells, with rucaparib 10 µM, 100% = cells with rucaparib alone
  viability: 114% (inactive)
[12]; at 0.000305 µM, OCI-C5x cells, without rucaparib
  viability: 114% (inactive)
[12]; at 0.000305 µM, OCI-P5x cells, with rucaparib 20 µM, 100% = cells with rucaparib alone
  viability: 108% (inactive)
[12]; at 0.000305 µM, OCI-P5x cells, without rucaparib
  viability: 96.4% (active)
[12]; at 0.00122 µM, OCI-C5x cells, with rucaparib 10 µM, 100% = cells with rucaparib alone
  viability: 111% (inactive)
[12]; at 0.00122 µM, OCI-C5x cells, without rucaparib
  viability: 113% (inactive)
[12]; at 0.00122 µM, OCI-P5x cells, with rucaparib 20 µM, 100% = cells with rucaparib alone
  viability: 104% (inactive)
[12]; at 0.00122 µM, OCI-P5x cells, without rucaparib
  viability: 98.8% (active)
[12]; at 0.00488 µM, OCI-C5x cells, with rucaparib 10 µM, 100% = cells with rucaparib alone
  viability: 118% (inactive)
[12]; at 0.00488 µM, OCI-C5x cells, without rucaparib
  viability: 106% (inactive)
[12]; at 0.00488 µM, OCI-P5x cells, with rucaparib 20 µM, 100% = cells with rucaparib alone
  viability: 113% (inactive)
[12]; at 0.00488 µM, OCI-P5x cells, without rucaparib
  viability: 111% (inactive)
[12]; at 0.0195 µM, OCI-C5x cells, with rucaparib 10 µM, 100% = cells with rucaparib alone
  viability: 112% (inactive)
[12]; at 0.0195 µM, OCI-C5x cells, without rucaparib
  viability: 112% (inactive)
[12]; at 0.0195 µM, OCI-P5x cells, with rucaparib 20 µM, 100% = cells with rucaparib alone
  viability: 110% (inactive)
[12]; at 0.0195 µM, OCI-P5x cells, without rucaparib
  viability: 109% (inactive)
[12]; at 0.0781 µM, OCI-C5x cells, with rucaparib 10 µM, 100% = cells with rucaparib alone
  viability: 113% (inactive)
[12]; at 0.0781 µM, OCI-C5x cells, without rucaparib
  viability: 113% (inactive)
[12]; at 0.0781 µM, OCI-P5x cells, with rucaparib 20 µM, 100% = cells with rucaparib alone
  viability: 107% (inactive)
[12]; at 0.0781 µM, OCI-P5x cells, without rucaparib
  viability: 108% (inactive)
[12]; at 0.313 µM, OCI-C5x cells, with rucaparib 10 µM, 100% = cells with rucaparib alone
  viability: 87.3% (active)
[12]; at 0.313 µM, OCI-C5x cells, without rucaparib
  viability: 85.9% (active)
[12]; at 0.313 µM, OCI-P5x cells, with rucaparib 20 µM, 100% = cells with rucaparib alone
  viability: 91.1% (active)
[12]; at 0.313 µM, OCI-P5x cells, without rucaparib
  viability: 98.9% (active)
[12]; at 1.25 µM, OCI-C5x cells, with rucaparib 10 µM, 100% = cells with rucaparib alone
  viability: 10.5% (active)
[12]; at 1.25 µM, OCI-C5x cells, without rucaparib
  viability: 39.1% (active)
[12]; at 1.25 µM, OCI-P5x cells, with rucaparib 20 µM, 100% = cells with rucaparib alone
  viability: 3.13% (active)
[12]; at 1.25 µM, OCI-P5x cells, without rucaparib
  viability: 21.8% (active)
[12]; at 5 µM, OCI-C5x cells, with rucaparib 10 µM, 100% = cells with rucaparib alone
  viability: 5.56% (active)
[12]; at 5 µM, OCI-C5x cells, without rucaparib
  viability: 5.78% (active)
[12]; at 5 µM, OCI-P5x cells, with rucaparib 20 µM, 100% = cells with rucaparib alone
  viability: 1.22% (active)
[12]; at 5 µM, OCI-P5x cells, without rucaparib
  viability: 1.21% (active)
[13]; at 0.5 µM, stronger effect = higher value
  inhibition: 17.8% (inactive) and 78.4% (inactive)
[13]; measured here: combination with BGB IC20, at 0.005 µM
  inhibition: -22.9% and -21.6%
[13]; measured here: combination with BGB IC40, at 0.005 µM
  inhibition: -38.4% and -30.8%
[13]; measured here: combination with BGB IC40, at 0.05 µM
  inhibition: -32.8% and -22.5%
[13]; measured here: combination with cisplatin, at 0.5 µM, stronger effect = higher value
  inhibition: 83.8% and 104%
[13]; measured here: combination with cisplatin, at 5 µM, stronger effect = higher value
  inhibition: 112% and 113%
[14]; BGB combo, at 5 µM
  inhibition: 99.5% and 95.1%
[14]; at 0.5 µM
  inhibition: -1.62% (inactive) and 3.24% (inactive)
[14]; cisplatin combo, at 5 µM
  inhibition: 99.9% and 94.2%
[14]; measured here: with BGB IC20 combination, at 0.5 µM
  inhibition: -9.96% and -0.599%
[14]; measured here: with cisplatin IC20 combination, at 0.5 µM
  inhibition: 6.06% and 12.1%
[14]; single agent, at 5 µM
  inhibition: 99.8% and 96.9%
[15]; BGB IC20 combo, at 0.005 µM
  inhibition: 68.4% and 23%
[15]; BGB IC40 combo, at 0.005 µM
  inhibition: 78.3% and 29.4%
[15]; BGB IC40 combo, at 0.05 µM
  inhibition: 98% and 101%
[15]; at 0.5 µM
  inhibition: -18.6% (inactive) and -24.1% (inactive)
[15]; cisplatin combo, at 0.05 µM
  inhibition: 97.9% and 101%
[15]; cisplatin combo, at 0.5 µM
  inhibition: -22% and -24.1%
[15]; cisplatin combo, at 5 µM
  inhibition: -70.9% and -33.8%
[15]; measured here: 5 uM single agent, at 5 µM
  inhibition: -13.9% and -10.2%
[16]; at 0.5 µM
  inhibition: 11.7% (inactive) and 4.4% (inactive)
[16]; measured here: with BGB IC20, at 0.5 µM
  inhibition: -2.94% and -22.5%
[16]; measured here: with BGB IC20, at 5 µM
  inhibition: 99.7% and 73%
[16]; measured here: with cisplatin IC20, at 0.5 µM
  inhibition: 26% and 9.91%
[16]; measured here: with cisplatin IC20, at 5 µM
  inhibition: 67.6% and 94.8%
[16]; single agent, at 5 µM
  inhibition: 99.9% and 74.9%
[17]; at 0.5 µM
  inhibition: -4.99% (inactive) and -13.2% (inactive)
[17]; measured here: BGB combination, at 0.5 µM
  inhibition: -10.9% and -11.9%
[17]; measured here: BGB combination, at 5 µM
  inhibition: 61.3% and 55.7%
[17]; measured here: cisplatin combination, at 0.5 µM
  inhibition: -18.9% and -27.4%
[17]; measured here: cisplatin combination, at 5 µM
  inhibition: 74.5% and 60.7%
[18]; at 0.5 µM
  inhibition: 82% (active) and 58.2% (inactive)
[18]; cisplatin combination, at 0.5 µM
  inhibition: 99.1% and 87.2%
[18]; cisplatin combination, at 5 µM
  inhibition: 103% and 101%
[18]; measured here: BGB IC40 combination 0.05 uM, at 0.05 µM
  inhibition: -29.2% and 20%
[18]; single agent, at 5 µM
  inhibition: 106% and 108%
[19]; at 0.5 µM
  inhibition: 69.7% (inactive) and 45.9% (inactive)
[19]; cisplatin combo, at 5 µM
  inhibition: 96.3%
[19]; measured here: BGB IC40 combination, at 0.05 µM
  inhibition: -10.5% and -3.2%
[19]; measured here: combination with cisplatin, at 0.5 µM
  inhibition: 82.3% and 57.4%
[19]; single agent, at 5 µM
  inhibition: 89.6% and 92.4%

## CC(C)(O)c1cc2nc(-c3cnc(N)nc3)nc(N3CCOCC3)c2s1
[1]
  AC50: 1180 nM (active)
[2]
  AC50: 590 nM (active)
[3]
  AC50: 833 nM (active)
[4]
  AC50: 52.6 nM (active)
[5]
  AC50: 1050 nM (active)
[6]
  AC50: 417 nM (active)
[7]
  AC50: 148 nM (active)
[20]
  IC50: 1180 nM (active)

## C[C@@H]1CCN(C(=O)CC#N)C[C@@H]1N(C)c1ncnc2[nH]ccc12
[1]
  outcome: inactive
[2]
  outcome: inactive
[3]
  outcome: inactive
[4]
  outcome: inactive
[5]
  outcome: inactive
[6]
  outcome: inactive
[7]
  outcome: inactive
[8]
  outcome: inactive
[10]
  SSMD: 3.28
  cell count: 7280
  plate-normalised HSF1 focus index: 1.17 (inactive)
